Assay results as given in PubChem BioAssay AID1159580 (chemical genetic matrix, 2015).
Several values for one entry are separate records, joined by “and”; a condition that tells them apart may be missing. Equal values may be shown once. Screen size: about 5,500 compounds; about 2,000 (36%) were called active. About 18% were inconclusive and are not listed. No stated cut-off is given here; in the data, active means normalized growth mostly below about 0.91 (no sharp cut-off); inconclusive means no clear call, values can overlap the other calls; inactive means mostly above about 0.92. The list shows a part of the results.

Experiment: chemical genetic growth profiling, strain panel (AID 1159580);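 further: tested at 20 µM; growth read once vehicle control cultures reached saturation at 30 °C; 1 = growth at the plate median or of vehicle wells; lower values mean less growth of the strain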
Details: S. cerevisiae deletion strains, growth OD

Measured: normalized growth

CC(C(=O)O)c1ccc(N2Cc3ccccc3C2=O)cc1 (configuration not stated)
inactive: locus YAL021C, strain ccr4, hits give low values 0.994 | locus YAL026C, strain drs2, hits give low values 1 | locus YAL030W, strain snc1, hits give low values 0.994 | locus YBL061C, strain skt5, hits give low values 0.983 | locus YBR009C, strain hhf1, hits give low values 0.97 | locus YBR021W, strain FUR4, hits give low values 1.01 | locus YBR023C, strain chs3, hits give low values 0.966 | locus YBR171W, strain sec66, hits give low values 0.971 | locus YBR229C, strain ROT2, hits give low values 1.01 | locus YBR231C, strain swc5, hits give low values 0.993 | locus YBR279W, strain paf1, hits give low values 0.972 | locus YCL011C, strain gbp2, hits give low values 0.946 | locus YCL016C, strain dcc1, hits give low values 0.956 | locus YCL029C, strain bik1, hits give low values 0.996 | locus YCL061C, strain MRC1, hits give low values 0.986 | locus YCL069W, strain vba3, hits give low values 0.994 | locus YCR088W, strain abp1, hits give low values 0.987 | locus YDL005C, strain med2, hits give low values 0.991 | locus YDL035C, strain GPR1, hits give low values 1.02 | locus YDL040C, strain nat1, hits give low values 0.989 | locus YDL074C, strain BRE1, hits give low values 1.02 | locus YDL101C, strain DUN1, hits give low values 1.01 | locus YDL185W, strain tfp1, hits give low values 0.989 | locus YDL192W, strain arf1, hits give low values 0.99 | locus YDR001C, strain nth1, hits give low values 0.99 | locus YDR069C, strain doa4, hits give low values 0.993 | locus YDR101C, strain arx1, hits give low values 1 | locus YDR137W, strain rgp1, hits give low values 0.988 | locus YDR159W, strain sac3, hits give low values 1.05 | locus YDR162C, strain NBP2, hits give low values 1.01 | locus YDR195W, strain ref2 1.01 | locus YDR297W, strain sur2, hits give low values 0.99 | locus YDR318W, strain mcm21, hits give low values 0.99 | locus YDR334W, strain swr1, hits give low values 0.986 | locus YDR335W, strain msn5, hits give low values 0.993 | locus YDR388W, hits give low values 0.992 | locus YDR392W, strain spt3, hits give low values 0.988 | locus YDR502C, strain sam2, hits give low values 1 | locus YEL003W, strain gim4, hits give low values 1.01 | locus YEL037C, strain rad23, hits give low values 0.975 | locus YEL061C, strain CIN8 (second series), hits give low values 0.99 | locus YEL061C, strain CIN8, hits give low values 1.01 | locus YER015W, strain faa2, hits give low values 1 | locus YER016W, strain bim1, hits give low values 0.993 | locus YER110C, hits give low values 0.994 | locus YER111C, strain swi4, hits give low values 0.985 | locus YER155C, strain BEM2 (second series), hits give low values 0.948 | locus YER155C, strain BEM2, hits give low values 1.02 | locus YER167W, strain BCK2, hits give low values 1.01 | locus YFR010W, strain ubp6, hits give low values 1 | locus YGL078C, strain dbp3, hits give low values 0.985 | locus YGL086W, strain mad1, hits give low values 1.01 | locus YGL167C, strain pmr1, hits give low values 0.991 | locus YGL173C, strain kem1, hits give low values 0.997 | locus YGL227W, strain vid30, hits give low values 0.988 | locus YGL240W, strain doc1, hits give low values 1 | locus YGL248W, strain PDE1, hits give low values 1.02 | locus YGL253W, strain hxk2, hits give low values 1 | locus YGR135W, strain pre9, hits give low values 0.971 | locus YGR252W, strain gcn5, hits give low values 0.938 | locus YHR013C, strain ard1, hits give low values 0.961 | locus YHR027C, strain rpn1, hits give low values 0.986 | locus YHR030C, strain SLT2, hits give low values 1.01 and 0.993 | locus YHR079C, strain IRE1 (second series), hits give low values 1.01 | locus YHR079C, strain IRE1, hits give low values 0.987 | locus YHR094C, strain hxt1, hits give low values 0.987 | locus YHR129C, strain ARP1, hits give low values 1.02 | locus YHR142W, strain chs7, hits give low values 0.941 | locus YHR200W, strain rpn10, hits give low values 1 | locus YIL066C, strain RNR3, hits give low values 1.02 | locus YIL073C, strain SPO22, hits give low values 1 | locus YIL125W, strain kgd1, hits give low values 0.984 | locus YIR030C, strain dcg1, hits give low values 0.996 | locus YJL092W, strain hpr5, hits give low values 0.959 | locus YJL095W, strain BCK1 (second series), hits give low values 0.994 | locus YJL095W, strain BCK1, hits give low values 1.01 and 0.986 | locus YJL115W, strain asf1, hits give low values 0.982 | locus YJL129C, strain trk1, hits give low values 0.965 | locus YJL134W, strain LCB3, hits give low values 1.01 | locus YJL154C, strain vps35, hits give low values 0.987 | locus YJL164C, strain tpk1, hits give low values 0.988 | locus YJL166W, strain qcr8, hits give low values 0.987 | locus YJL168C, strain set2, hits give low values 0.98 | locus YJL187C, strain SWE1 (second series), hits give low values 1.01 | locus YJL187C, strain SWE1, hits give low values 0.993 | locus YJR043C, strain POL32, hits give low values 1.02 | locus YJR066W, strain TOR1, hits give low values 0.914
